The record followed here is the supplement of paper PMC12067093, “Discovery and optimisation of a covalent ligand for TRIM25 and its application to targeted protein ubiquitination” (Chemical Science, 2025).

The full data set covers some 21,000 targets. This sample favours those with the largest changes.

Compound in the assay: CC1Cc2ccccc2N1C(=O)C1CCCN(C1)C(=O)CCl (mixture of isomers) [TRIM25 ligand 11 (diastereomer mixture)]
The assay can be described thus: probe-labelled cysteine peptide fold change vs DMSO (competition) (log2 fold change); higher = less target engagement (more negative = stronger competition). Conditions: THP-1, incubation time: 4 h.
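Further: competitive chemoproteomic profiling in live THP-1 cells with an iodoacetamide desthiobiotin (IA-DTB) probe, comparing probe-labelled peptide intensities in compound-treated cells against DMSO-treated controls.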

Sequence of UniProt Q86YV0 (Q86YV0 whole entry, looked up): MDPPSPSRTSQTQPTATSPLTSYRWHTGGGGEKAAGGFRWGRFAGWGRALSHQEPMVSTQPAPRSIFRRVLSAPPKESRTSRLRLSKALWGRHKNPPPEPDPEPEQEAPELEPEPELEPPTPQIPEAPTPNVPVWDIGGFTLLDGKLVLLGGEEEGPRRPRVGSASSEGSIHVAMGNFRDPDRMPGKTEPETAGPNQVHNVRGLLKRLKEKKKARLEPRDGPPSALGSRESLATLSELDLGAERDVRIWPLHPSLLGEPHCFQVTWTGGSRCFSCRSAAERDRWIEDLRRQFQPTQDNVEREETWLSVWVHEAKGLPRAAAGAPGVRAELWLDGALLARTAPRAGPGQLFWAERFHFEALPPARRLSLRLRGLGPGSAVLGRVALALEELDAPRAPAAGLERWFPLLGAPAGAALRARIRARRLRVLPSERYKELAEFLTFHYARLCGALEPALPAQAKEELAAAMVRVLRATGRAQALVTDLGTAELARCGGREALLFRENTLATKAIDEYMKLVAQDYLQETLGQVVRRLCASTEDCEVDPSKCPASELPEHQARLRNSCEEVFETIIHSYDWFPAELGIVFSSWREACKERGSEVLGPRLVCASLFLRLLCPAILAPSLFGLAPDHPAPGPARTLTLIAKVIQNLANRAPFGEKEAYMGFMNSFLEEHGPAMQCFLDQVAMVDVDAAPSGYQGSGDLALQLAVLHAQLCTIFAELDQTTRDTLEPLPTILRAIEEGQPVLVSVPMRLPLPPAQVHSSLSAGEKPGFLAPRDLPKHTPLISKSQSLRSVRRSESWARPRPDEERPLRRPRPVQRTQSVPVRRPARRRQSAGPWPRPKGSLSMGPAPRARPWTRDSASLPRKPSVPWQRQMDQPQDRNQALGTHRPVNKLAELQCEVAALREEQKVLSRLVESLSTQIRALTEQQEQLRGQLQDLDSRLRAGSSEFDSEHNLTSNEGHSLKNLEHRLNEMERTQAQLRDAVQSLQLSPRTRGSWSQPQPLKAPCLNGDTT
Sequence of UniProt Q9H4A4 (Q9H4A4 whole entry, looked up): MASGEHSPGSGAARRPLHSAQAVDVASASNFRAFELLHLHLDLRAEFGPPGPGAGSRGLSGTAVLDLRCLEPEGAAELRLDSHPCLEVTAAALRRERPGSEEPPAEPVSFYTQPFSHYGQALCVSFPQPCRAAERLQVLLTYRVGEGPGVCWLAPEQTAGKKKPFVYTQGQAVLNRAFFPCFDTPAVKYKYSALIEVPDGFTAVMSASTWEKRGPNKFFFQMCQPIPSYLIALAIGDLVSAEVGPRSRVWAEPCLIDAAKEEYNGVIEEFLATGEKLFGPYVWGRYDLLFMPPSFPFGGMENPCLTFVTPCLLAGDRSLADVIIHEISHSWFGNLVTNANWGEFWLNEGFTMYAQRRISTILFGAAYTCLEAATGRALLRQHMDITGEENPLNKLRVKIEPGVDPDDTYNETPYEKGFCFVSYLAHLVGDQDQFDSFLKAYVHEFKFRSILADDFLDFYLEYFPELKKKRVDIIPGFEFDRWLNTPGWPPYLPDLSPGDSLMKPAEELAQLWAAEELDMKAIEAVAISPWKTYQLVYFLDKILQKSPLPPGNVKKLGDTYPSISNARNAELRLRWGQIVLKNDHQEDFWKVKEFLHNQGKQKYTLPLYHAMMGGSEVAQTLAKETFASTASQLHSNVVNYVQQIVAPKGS
Sequence of UniProt Q3YEC7 (Q3YEC7 whole entry, looked up): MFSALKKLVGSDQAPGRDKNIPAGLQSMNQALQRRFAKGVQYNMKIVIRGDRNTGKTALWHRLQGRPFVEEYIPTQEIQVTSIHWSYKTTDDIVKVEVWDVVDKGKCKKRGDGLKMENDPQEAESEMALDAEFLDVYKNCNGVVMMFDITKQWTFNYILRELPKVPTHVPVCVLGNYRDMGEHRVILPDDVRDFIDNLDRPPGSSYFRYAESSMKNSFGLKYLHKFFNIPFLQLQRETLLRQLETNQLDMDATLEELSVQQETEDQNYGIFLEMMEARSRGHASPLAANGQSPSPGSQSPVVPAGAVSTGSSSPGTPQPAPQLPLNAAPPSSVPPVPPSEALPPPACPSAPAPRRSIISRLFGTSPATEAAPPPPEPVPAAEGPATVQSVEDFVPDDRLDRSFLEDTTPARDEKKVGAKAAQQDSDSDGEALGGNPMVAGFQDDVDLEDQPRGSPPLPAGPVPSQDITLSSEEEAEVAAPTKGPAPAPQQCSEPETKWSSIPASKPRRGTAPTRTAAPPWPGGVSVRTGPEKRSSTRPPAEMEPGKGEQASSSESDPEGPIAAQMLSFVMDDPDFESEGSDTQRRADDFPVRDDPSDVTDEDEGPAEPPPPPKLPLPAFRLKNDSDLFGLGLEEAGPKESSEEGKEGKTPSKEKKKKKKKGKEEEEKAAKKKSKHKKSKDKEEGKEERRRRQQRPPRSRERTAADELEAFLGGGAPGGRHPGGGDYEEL
Sequence of UniProt Q9H6Z4 (Q9H6Z4 whole entry, looked up): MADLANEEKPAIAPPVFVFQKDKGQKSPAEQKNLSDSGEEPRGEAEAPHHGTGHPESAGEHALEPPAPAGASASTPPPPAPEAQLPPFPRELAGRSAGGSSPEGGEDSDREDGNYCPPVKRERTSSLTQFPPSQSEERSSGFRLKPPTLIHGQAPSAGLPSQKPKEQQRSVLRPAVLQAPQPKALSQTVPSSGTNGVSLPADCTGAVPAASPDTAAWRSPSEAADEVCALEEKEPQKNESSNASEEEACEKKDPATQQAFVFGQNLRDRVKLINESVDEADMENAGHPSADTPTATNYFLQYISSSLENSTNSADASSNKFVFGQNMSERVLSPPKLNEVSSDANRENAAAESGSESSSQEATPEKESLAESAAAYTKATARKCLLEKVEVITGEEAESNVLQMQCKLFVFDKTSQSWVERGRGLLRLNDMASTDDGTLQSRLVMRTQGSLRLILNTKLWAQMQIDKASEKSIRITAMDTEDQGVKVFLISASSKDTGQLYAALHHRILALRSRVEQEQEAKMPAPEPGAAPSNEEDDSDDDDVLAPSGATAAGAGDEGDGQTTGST
Sequence of UniProt Q15008 (Q15008 whole entry, looked up): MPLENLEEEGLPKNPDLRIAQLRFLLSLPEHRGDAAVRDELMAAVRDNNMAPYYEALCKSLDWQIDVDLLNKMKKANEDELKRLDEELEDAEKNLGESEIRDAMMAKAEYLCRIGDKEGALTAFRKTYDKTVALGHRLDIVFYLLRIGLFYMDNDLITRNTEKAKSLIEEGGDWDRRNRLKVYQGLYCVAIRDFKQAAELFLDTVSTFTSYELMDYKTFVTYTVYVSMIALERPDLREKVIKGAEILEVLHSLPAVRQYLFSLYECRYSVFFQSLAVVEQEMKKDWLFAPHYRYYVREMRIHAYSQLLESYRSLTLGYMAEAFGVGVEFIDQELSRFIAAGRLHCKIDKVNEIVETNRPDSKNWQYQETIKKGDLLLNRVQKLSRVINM
Sequence of UniProt Q9UBS8 (Q9UBS8 whole entry, looked up): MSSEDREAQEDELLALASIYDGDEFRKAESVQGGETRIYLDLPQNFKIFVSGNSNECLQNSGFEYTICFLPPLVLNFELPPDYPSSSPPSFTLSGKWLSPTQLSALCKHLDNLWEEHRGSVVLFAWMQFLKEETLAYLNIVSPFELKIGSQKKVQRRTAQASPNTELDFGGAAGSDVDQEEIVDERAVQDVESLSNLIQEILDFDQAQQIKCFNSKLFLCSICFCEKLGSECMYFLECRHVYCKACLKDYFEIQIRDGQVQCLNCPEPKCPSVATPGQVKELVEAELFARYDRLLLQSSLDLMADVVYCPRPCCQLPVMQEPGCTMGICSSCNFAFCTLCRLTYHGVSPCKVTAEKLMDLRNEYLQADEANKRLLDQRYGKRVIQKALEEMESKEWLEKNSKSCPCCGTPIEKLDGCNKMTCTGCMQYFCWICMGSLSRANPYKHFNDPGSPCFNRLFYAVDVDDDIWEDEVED
Sequence of UniProt P62834 (P62834 whole entry, looked up): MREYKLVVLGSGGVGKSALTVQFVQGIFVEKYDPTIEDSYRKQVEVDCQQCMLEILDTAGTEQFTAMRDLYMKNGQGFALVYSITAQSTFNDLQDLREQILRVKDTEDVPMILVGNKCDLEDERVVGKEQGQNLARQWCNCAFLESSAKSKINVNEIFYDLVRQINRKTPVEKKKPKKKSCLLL
Sequence of UniProt Q05209 (Q05209 whole entry, looked up): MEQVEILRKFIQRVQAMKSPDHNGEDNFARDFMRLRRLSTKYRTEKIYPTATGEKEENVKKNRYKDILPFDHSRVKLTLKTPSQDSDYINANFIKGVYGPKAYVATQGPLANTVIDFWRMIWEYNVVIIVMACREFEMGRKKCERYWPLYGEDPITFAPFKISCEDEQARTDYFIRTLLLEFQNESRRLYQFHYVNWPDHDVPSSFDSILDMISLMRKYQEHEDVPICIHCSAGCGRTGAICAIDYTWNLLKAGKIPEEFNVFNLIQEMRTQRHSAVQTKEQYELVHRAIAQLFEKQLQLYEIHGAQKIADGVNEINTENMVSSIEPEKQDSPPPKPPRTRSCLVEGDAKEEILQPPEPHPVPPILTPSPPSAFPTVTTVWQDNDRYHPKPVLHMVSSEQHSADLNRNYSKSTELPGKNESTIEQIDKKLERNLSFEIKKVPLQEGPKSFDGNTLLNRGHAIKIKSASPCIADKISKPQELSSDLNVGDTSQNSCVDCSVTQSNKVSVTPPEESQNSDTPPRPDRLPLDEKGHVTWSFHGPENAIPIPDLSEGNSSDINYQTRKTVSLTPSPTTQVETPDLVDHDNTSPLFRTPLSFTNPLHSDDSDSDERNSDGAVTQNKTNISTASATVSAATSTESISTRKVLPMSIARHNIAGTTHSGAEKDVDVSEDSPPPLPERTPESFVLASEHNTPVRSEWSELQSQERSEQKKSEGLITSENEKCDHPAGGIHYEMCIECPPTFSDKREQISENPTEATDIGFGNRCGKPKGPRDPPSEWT

“RAP1A_P62834_118_DTEDVPMILVGNKCDLEDERVVGK (UniProt P62834)”: the “probe-labelled cysteine peptide fold change” value (10 µM) was -0.603 and the “probe-labelled cysteine peptide fold change” value (50 µM) is -0.364.

Take “RNPEP_Q9H4A4_85_LDSHPCLEVTAAALR (UniProt Q9H4A4)”: the “probe-labelled cysteine peptide fold change” value reads like this: (10 µM) 0.0713; (50 µM) -0.0588.

As to “RABL6_Q3YEC7_172_VPTHVPVCVLGNYR (UniProt Q3YEC7)”, the “probe-labelled cysteine peptide fold change” value by setting is: (10 µM) 0.0329; (50 µM) 0.101.

For the target “RBM22_Q9NW64_74_TEVCQTCSK (UniProt Q9NW64)”, the “probe-labelled cysteine peptide fold change” value (10 µM) is -0.0386 and the “probe-labelled cysteine peptide fold change” value (50 µM) is -0.0803.

Take “RNF14_Q9UBS8_350_LTYHGVSPCK (UniProt Q9UBS8)”: the “probe-labelled cysteine peptide fold change” value runs as follows: (10 µM) 0.114; (50 µM) 0.116.

For the target “PSMD6_Q15008_188_VYQGLYCVAIR (UniProt Q15008)”, the “probe-labelled cysteine peptide fold change” value was -0.0246 (10 µM) and 0.231 (50 µM).

For the target “RPL30_P62888_52_LVILANNCPALR (UniProt P62888)”, the “probe-labelled cysteine peptide fold change” value (10 µM) was 0.0216 and the “probe-labelled cysteine peptide fold change” value (50 µM) was 0.142.

Take “RANBP2_P49792_3221_ITITECGQI (UniProt P49792)”: the “probe-labelled cysteine peptide fold change” value (10 µM) is -0.127 and the “probe-labelled cysteine peptide fold change” value (50 µM) came to 0.249.

Turning to “RAB3GAP1_Q15042_783_HLLPCVIHAAVLK (UniProt Q15042)”, the “probe-labelled cysteine peptide fold change” value runs as follows: (10 µM) -0.107; (50 µM) -0.00935.

In the case of “RANBP3_Q9H6Z4_406_VEVITGEEAESNVLQMQCK (UniProt Q9H6Z4)”, the “probe-labelled cysteine peptide fold change” value reads like this: (10 µM) 0.0311; (50 µM) 0.26.

Take “RAI1_Q7Z5J4_899_APLICTK (UniProt Q7Z5J4)”: the “probe-labelled cysteine peptide fold change” value is -0.024 (10 µM) and -0.376 (50 µM).

For “RASAL3_Q86YV0_447_LCGALEPALPAQAK (UniProt Q86YV0)”, the “probe-labelled cysteine peptide fold change” value was 0.119 (10 µM) and 0.0549 (50 µM).

On to “PTPN12_Q05209_343_SCLVEGDAK (UniProt Q05209)”, for which the “probe-labelled cysteine peptide fold change” value runs as follows: (10 µM) 0.155; (50 µM) -0.0495.

On to “RAB3GAP1_Q15042_873_FVSCLLEQPEVLVTGAGR (UniProt Q15042)”, for which the “probe-labelled cysteine peptide fold change” value was determined as 0.274 (10 µM) and 0.33 (50 µM).

Regarding “RABEP1_Q15276_350_IPVVCALTQEESSAQLSNEEEHLDSTR (UniProt Q15276)”, the “probe-labelled cysteine peptide fold change” value (10 µM) is -0.0072 and the “probe-labelled cysteine peptide fold change” value (50 µM) was -0.0899.
